In the library only some 5.2% were active in any assay of this set; here they are far more common.
SMARCA2 activ: SMARCA2 function activation, primary screen. MG213 cells, MMTV-luciferase reporter, dexamethasone, overnight. activation, % at 9.1 µM. 370,000 compounds, 1% hits; in the data active means activation above about 7.8%;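 further: 0% = vehicle wells and 100% = reference activator wells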
esBAF inh: SWI/SNF esBAF complex inhibition | mouse ES cells, Bmi1-luciferase knock-in reporter, 24 h; 100% = twice the neutral-well signal | reporter increase, % at 12.5 µM | 350,000 compounds, 2% hits | AID 602393; in the data active means activation above about 40%; inconclusive means no clear call, values can overlap the other calls;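 further: 0% = median of the plate's neutral control wells and 100% = double that signal; a rise in the Bmi1 reporter signal indicates esBAF inhibition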
NadD inh: inhibitors of Staphylococcus aureus NadD. 360,000 compounds, 0.78% hits. AID 602399. inhibition, % at 20 µM. purified NadD enzyme, colorimetric absorbance read-out; in the data active means inhibition above about 26%
GRIN3A LBD mod: NR3A (human) ligand-binding domain modulation. 340,000 compounds, 2.5% hits. NR3A LBD differential scanning fluorimetry, Tm shift; 0% = protein alone, 100% = glycine-bound protein. Tm shift relative to glycine control, % at 25 µM;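 active means melting temperature shift of at least 10% of the positive control shift, at one fixed dose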
SKN-1 inh: blocks SKN-1 activity in C. elegans. C. elegans VP596 Pgst-4::GFP/RFP ratio, acrylamide-induced, 24 h. inhibition, % at 21.8 µM. 360,000 compounds, 0.49% hits. AID 624304;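 active means interference check ratio from 0.5 to 1.5 plus GFP to RFP signal ratio inhibition reaching or exceeding a fixed threshold, cut at about 30% in these data, passing the limit was not always enough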
Vif inh: inhibitors of HIV Vif; HEK293T cells, Vif self-association by quenched fluorescence, imaging, 24 h; inhibition, % at 7.49 µM; 340,000 compounds, 0.35% hits; in the data active means inhibition above about 50%, passing the limit was not always enough; inconclusive means no clear call, values can overlap the other calls; inactive means below about 31%
SMARCA2 conf: SMARCA2 activation, confirmation screen | shares compounds with SMARCA2 activ | activation, % at 9.1 µM | 3,500 compounds, 30% hits | MG213 cells, MMTV-luciferase with dexamethasone, luminescence, overnight; MG213 cells expressing E1A, Rb sequestered; DMSO wells 0%, reference activator 100%;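 active means activation above its plate's cutoff, the mean activation of tested wells plus 3 SD, cut at about 7.9% in these data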
VP16 Luc act: counter-screen for SMARCA2 activators: GAL4-VP16 luciferase reporter activation | 3,500 compounds, 41% hits | activation, % at 9.1 µM | shares compounds with SMARCA2 activ | HEK293 GAL4-VP16 pG5luc reporter, luciferase luminescence; scaled: DMSO wells 0%, SAHA wells 100%;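 active means activation above the solvent-only control well mean plus 3 SD, averaged across control plates, cut at about 5.2% in these data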
* marks the source's active call; other numbers are inactive results; u = inconclusive; x = no result given; ! = repeats disagree.

SMILES	SMARCA2 activ	esBAF inh	NadD inh	GRIN3A LBD mod	SKN-1 inh	Vif inh	SMARCA2 conf	VP16 Luc act
Cc1noc(C)c1S(=O)(=O)Nc1ccc2c(c1)C(=O)N([C@H](C)CO)C[C@H](C)[C@@H](CN(C)S(=O)(=O)c1ccc(F)cc1)OCCCC[C@H](C)O2	x	-4	x	x	x	x	x	x
O=C(C[C@@H]1C=C[C@H](NC(=O)c2ccccn2)[C@@H](CO)O1)NCc1cccc(F)c1	x	1	x	x	x	x	x	x
C=CCn1cccc(C(=O)Nc2ccc(OC)cc2)c1=O	-2	x	-2	0	1	0	x	x
FC(F)Oc1ccc(NC(=S)NCc2ccccc2)cc1	-2	x	-2	4	-10	-6	x	x
CCOC(=O)C1CCN(C(=O)c2cc3c(ccc4ccccc43)o2)CC1	9.0*	71*	-1	-4	1	3	11*	7.3*
O=C(Cn1cc([N+](=O)[O-])cn1)NCCc1nc2ccccc2[nH]1	-4	x	-11	-1	1	1	x	x
O=C(C[C@H]1C=C[C@H](NC(=O)CN2CCOCC2)[C@@H](CO)O1)NC1CCC1	x	2	x	x	x	x	x	x
Cc1ccc2nc(-c3ccc(NC(=O)CSCC(=O)O)cc3)sc2c1	16*	26	0	1	-6	3	6	20*
CC1(C)COC(c2cc3c(cc2Br)OCO3)OC1	8.1*	15	2	-4	15	2	-1	-2
COc1ccccc1-c1nnc(-c2ccc(C)cc2)o1	13*	x	-5	-2	7	-1	7	7.1*
O=C1N=C(c2ccccc2)S/C1=C\c1cccs1	2	x	19	-1	12	-2	x	x
COc1ccc(C#Cc2ccc3c(c2)[C@H]2[C@H](CCN2C(=O)c2ccccc2F)[C@H](CO)N3C)cc1	x	1	x	x	x	x	x	x
COc1ccc(Br)cc1/C=N/NC(=O)CNC(=O)/C=C/c1ccccc1	1	1	13	2	-4	-9	x	x
Cc1cccc(CC2CC(=O)N(c3nc4ccccc4s3)C2=O)c1 (centres undefined)	1	5	-5	0	-4	10	x	x
CCOC(=O)C1=CCC(c2cc3ccccc3[nH]2)NC1 (centres undefined)	11*	x	x	x	3	x	6	7.0*
Oc1ccc(C=NNc2ccccn2)c(O)c1	-3	x	-3	4	-4	12	x	x
O=C(NCCN1CCCC1)[C@H]1N[C@H]2c3ccc(C4=CCCCC4)c(=O)n3C[C@H]2[C@@H]1CO	x	0	x	x	x	x	x	x
Cc1ccc(-n2ncc3c(=O)n(CC(=O)NC4CCCCC4)cnc32)cc1C	-2	-4	2	-1	-5	-1	x	x
C/C(=N\NC(=O)c1cccs1)c1cccnc1	8.4*	x	3	-2	3	7	0	1
C[C@@H]1CCCCO[C@@H](CN(C)C(=O)Cc2ccccc2)[C@H](C)CN([C@@H](C)CO)C(=O)c2cc(NC(=O)c3ccccc3)ccc2O1	x	10	x	x	x	x	x	x
CCN1CCc2c(OCC(=O)N3CCC(C)CC3)cccc2C1=O	8.4*	10	-3	-2	-9	-6	-6	0
Cc1ccc(NC(=O)c2cnccn2)c(Br)c1	10*	52*	-5	-1	8	7	8	6.2*
C=CCC(NCc1ccco1)c1ccc(OC)c(OC)c1 (centres undefined)	9.9*	0	-11	3	-1	3	-3	1
CCOc1ccc(-c2nc(-c3cccnc3)no2)cc1	9.3*	-3	-2	0	53*	2	3	13*
CO[C@H]1CN(C)C(=O)c2ccc(NC(C)=O)cc2OC[C@H](C)N(Cc2nccs2)C[C@H]1C	x	-2	x	x	x	x	x	x
SMILES	SMARCA2 activ	esBAF inh	NadD inh	GRIN3A LBD mod	SKN-1 inh	Vif inh	SMARCA2 conf	VP16 Luc act
COc1ccc(S(=O)(=O)Nc2ccc3c(c2)CC(=O)N([C@@H](C)CO)C[C@@H](C)[C@H](CN(C)S(=O)(=O)c2ccc(F)cc2)O3)cc1	x	-3	x	x	x	x	x	x
CC1(C)OC(=O)C2=C(C[C@@H](CCC(F)(F)F)O[C@H]2c2ccc(F)cc2)O1	8.2*	-5	-1	x	-10	x	0	0
Fc1ccc2nc3[nH]c4ccccc4c3nc2c1	13*	35	4	0	4	-3	17*	13*
CCN(CC)CCCNC(=O)c1ccc2c3n(nc2c1)-c1ccc(Cl)cc1CO3	11*	37	-1	-5	-9	-2	23*	7.2*
Cc1cccc(Cn2ncc(Cl)c(Cl)c2=O)c1	10*	-3	-2	1	6	1	-3	0
COc1ccc(-c2noc(C3CCCN(C(=O)Nc4cc(C)cc(C)c4)C3)n2)cc1 (centres undefined)	10*	x	x	x	x	x	1	9.7*
c1ccc(OCc2nnc3sc(C4COc5ccccc5O4)nn23)cc1 (centres undefined)	9.2*	1	19	-2	16	-3	-2	0
CCOc1ccc(C(=O)NC(=S)Nc2ccccn2)cc1[N+](=O)[O-]	0	15	-4	-2	10	x	x	x
N#Cc1cccnc1N1CCN(C(=O)c2cccc3c2C(=O)c2ccc(Cl)cc2S3(=O)=O)CC1	14*	0	7	-2	11	0	14*	3
Cc1cccc(C)c1NC(=O)C1C(c2ccc3c(c2)OCO3)=Nc2ccccc2N1C(=O)c1ccccn1 (centres undefined)	8.1*	x	x	x	-12	x	4	0
Cc1cc(C)c2oc(C(=O)Nc3ccc(S(=O)(=O)Nc4nccs4)cc3)cc(=O)c2c1	2	x	21	1	-8	-3	x	x
COc1ccc(CCNC(=O)C(=O)N/N=C/c2cccs2)cc1OC	14*	10	-2	-1	-5	13	-1	-1
CCN(CC)c1ccc(/C=N/NC(=O)Nc2ccccc2)cc1	11*	x	-4	-7	15	-3	11*	11*
CCSc1nnc(NC(=O)c2cc(-c3ccc(C)c(C)c3O)n[nH]2)s1	1	x	29	0	-1	-7	x	x
C[C@H](CO)N1C[C@H](C)[C@@H](CN(C)C(=O)CN(C)C)Oc2cc(C3=CCCCC3)ccc2S1(=O)=O	x	-6	x	x	x	x	x	x
Cc1csc(NC(=O)CCn2c(=O)sc3ccccc32)n1	5	17	-2	0	-10	-2	x	x
Cc1ccc(/C=C2\SC(=S)N(Cc3ccccc3)C2=O)o1	-2	5	19	-3	-10	-16	x	x

High-throughput results deposited in PubChem by several laboratories.
